From PubChem BioAssay AID1794842 (National Center for Advancing Translational Sciences (NCATS), 2023)
Fewer than 10 of roughly 2,800 compounds were called active. The call rests on the fitted dose curve; in most records, active means well fitted curve in the direction sought with a large enough effect; inconclusive means small, poorly fitted or top-dose-only effect, or another doubt; inactive means no such curve, though single readings can be large or run the other way. These entries were drawn from the full list.

biological target: Metallo-beta-lactamase type 2 (Klebsiella pneumoniae) (UniProt C7C422); assay: qHTS to identify inhibitors of the New Delhi Metallo-beta-lactamase (NDM): Meropenem screen against the machine-based learning selections.; conditions: Purified NDM-1, meropenem hydrolysis, absorbance 300 nm; series mostly up to 38.4 µM
Sequence (C7C422 whole entry, looked up): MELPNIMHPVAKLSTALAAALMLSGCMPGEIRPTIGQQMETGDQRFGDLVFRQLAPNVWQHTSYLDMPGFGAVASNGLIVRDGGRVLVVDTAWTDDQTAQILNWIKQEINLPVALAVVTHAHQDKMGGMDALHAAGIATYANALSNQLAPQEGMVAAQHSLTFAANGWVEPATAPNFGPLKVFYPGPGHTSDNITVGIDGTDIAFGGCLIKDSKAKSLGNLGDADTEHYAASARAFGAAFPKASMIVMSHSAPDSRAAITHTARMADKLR
From the text: Assay Submitter (PI): James Inglese Ph.D., Patricia Dranchak Ph.D., Mahesh Aitha Ph.D. Assay Development and Screening Technology Laboratory (ADST) National Center for Advancing Translational Sciences (NCATS), Rockville, MD National Institute of Health (NIH), Bethesda, Maryland The metallo-beta-lactamases (MBL) are a main antibiotic resistance mechanism evolved by bacteria. There is an urgent clinical need for MBL inhibitors to mitigate this growing threat. To support a machine-based learning study, qHTS has been used to experimentally test inhibitors identified by prediction tools.
PROTOCOL TABLE (as described by Inglese et al., 2007) SEQUENCE No. (e.g., 1, 2, 3, etc.); […] (e.g., enzyme, Incubation, Reagent, etc.); VALUE; DESCRIPTION Primary Screen 1; NDM-1; 4 uL of 3 nM enzyme [2 nM final] in 50 mM HEPES (pH 7.0), 1 uM […], 0.01% Tween20; Use BioRaptr to dispense into two sets of Aurora black, clear bottom high base 1536-well plates 2; Compounds; 23 nL; Use Pin Tool (Wako) to transfer DMSO control and library compounds in DMSO 3; Incubate; >30 min 4a; Reagent; 2 uL of 50 uM nitrocefin [16.7 uM final] to one set of assay plates 4b; Reagent; 2 uL of 150 uM meropenem [50 uM final] to second set of assay plates 5a; Incubate; 15 min 5b; Incubate; 30 min 6a; Detector; Absorbance at 485 nm (bandwidth = 5 nm, 25 flashes/well) on Tecan Infinity 6b; Detector; Absorbance at 300 nm (bandwidth = 5 nm, 25 flashes/well) on Tecan Infinity NOTES (numbers refer to sequence above) 1; Column 1 of each plate received assay buffer without enzyme and columns 2-48 received enzyme for a final assay concentration of 2 nM. 2; Control plate contained DMSO in columns 1, 2, 3, and 4. 3; Compound interaction with enzyme. 4; Nitrocefin and meropenem substrates were prepared in the same assay buffer as step 1 for a final assay concentration of 16.7 uM and 50 uM, respectively, and added to all wells across respective sets of assay plates. 5; Default reader settings were applied for absorbance read at 485 nm (nitrocefin) or 300 nm (meropenem), bandwidth = 5 nm, 25 flashes/well. References: Inglese J, Shamu CE, Guy RK. 2007. Reporting data from high-throughput screening of small-molecule libraries. Nat Chem Biol. doi:10.1038/nchembio0807-438 Yasgar A, Shinn P, Jadhav A, Auld D, Michael S, Zheng W, Austin CP, Inglese J, Simeonov A. 2008. Compound Management for Quantitative High-Throughput Screening. J Lab Autom 13:79 - 89. doi:10.1016/j.jala.2007.12.004

| Structure (SMILES) | outcome |
| --- | --- |
| C[C@@H](NS(=O)(=O)c1ccccc1)c1onc(-c2cccnc2)c1C(=O)O | inactive |
| C#CCN(C)CC[C@@H]1CC[C@H](O)[C@@H](C(=O)N(C)Cc2ccccc2)O1 | inactive |
| COCc1cc(C[C@@H]2CC[C@H](O)[C@@H](CNC(=O)C(C)(C)C)O2)no1 | inactive |
| O=C(NC[C@H]1Cn2c(-c3ccccc3)cnc2CO1)C1CCOCC1 | inactive |
| O=C(NCc1ccccc1)O[C@H]1COCCN(c2nc3ccccc3o2)C1 | inactive |
| O=C(Cc1ccccc1)Nc1ccc([C@@H](O)[C@H]2COCC(=O)N2CC2CC2)cc1 | inactive |
| CC[C@@]1(C(=O)O)C[C@H](C(=O)NC(CO)CO)[C@H](c2ccc(OC)cc2)N1C | inactive |
| O=C(CN1CC2CC(C1)[C@H]1CCCC(=O)N1C2)NCc1cc(F)ccc1F (some centres not stated) | inactive |
| NCCn1cc(C(=O)NCC(O)c2ccccc2C(F)(F)F)nn1 (configuration not stated) | inactive |
| C[C@@H](NC(=O)c1cccs1)c1onc(-c2ccc(F)cc2)c1C(=O)O | inactive |
| O=[N+]([O-])c1cccc(-c2noc([C@@H]3C[C@@H](O)CN3Cc3ccccc3)n2)c1 | inactive |
| CC(C)c1noc(-c2cccn3c(CNC(=O)c4cccc5[nH]ccc45)nnc23)n1 | inactive |
| CN(C)c1nccnc1OC1CCN(C(=O)CCCc2ccccc2)C1 (configuration not stated) | inactive |
| Cc1cc(C(=O)NCCc2csc(-c3cccnc3)n2)cc(S(N)(=O)=O)c1C | inactive |
| CC1(C)[C@H](Cc2cc(CCO)on2)C[C@@H]1N(S(C)(=O)=O)S(C)(=O)=O | inactive |
| CC(C)CCN1CCNC(=O)C1CC(=O)N(Cc1nccs1)C1CC1 (configuration not stated) | inactive |
| Cn1c(CN2CCOCC2)nnc1C1CCN(c2ncccc2C#N)CC1 | inactive |
| CCCCNC(=O)c1cccc(CN2C(=O)CC(c3ccccc3C)C(C(=O)OCC)=C2C)c1 (configuration not stated) | inactive |
| Cn1cnc2cc(-c3ccc(CO)cc3)cc(C(=O)NCc3cccnc3)c21 | inactive |
| Cc1cc(F)ccc1OC1CN(Cc2ccc(F)cc2)C1 | inactive |
| COc1ccc(-c2noc([C@@H]3Cc4nc[nH]c4CN3Cc3ccc(NC(C)=O)cc3)n2)cc1 | inactive |
| CC1(C)C[C@H](NC(=O)c2ccccc2)[C@@]2(CCC(=O)NCCN3CCOCC3)CC[C@](C)(O)C[C@@H]12 | inactive |
| CC(C)(C)c1ccc(C(=O)Nc2nc3c(s2)C[C@@H]2[C@](C)(CO)[C@H](O)CC[C@@]2(C)[C@@H]3CC(=O)NC2CC2)cc1 | inactive |

| Structure (SMILES) | outcome |
| --- | --- |
| O=C(COc1ccccc1Cl)N1CCCC(O)(CN2CCCC2)C1 (configuration not stated) | inactive |
| COCC(=O)NC[C@@H]1C=C(C)[C@H](CC(=O)Nc2ccccn2)C[C@H]1C(C)C | inactive |
| Cc1cnccc1N1CCCN(C(=O)c2cccc(C3CCCNC3)c2)CC1 (configuration not stated) | inactive |
| COC(=O)[C@@H]1Cc2ncn(C)c2CN1C(=O)c1ccc(-c2ccccc2)cc1 | inactive |
| NC(=O)[C@H](Cc1cccs1)NC(=O)C1=C[C@@H](NC(=O)c2ccc(F)c(Cl)c2)[C@@H](O)[C@H](O)C1 | inactive |
| COc1ccc(CN2CCNc3cc(Nc4cccnc4)ncc3C2)cc1O | inactive |
| CN1C[C@H](NCc2cccc(Cl)c2)CCC[C@@H](C(=O)NC2CC2)CC1=O | inactive |
| COc1ccc(CCC(=O)N2CCC(N3CC4CC(C3)[C@H]3CCCC(=O)N3C4)CC2)cc1 (some centres not stated) | inactive |
| COC[C@H]1CCCN1C(=O)C[C@@H]1O[C@H](CNS(C)(=O)=O)[C@@H](O)[C@H]1O | inactive |
| CN[C@@H](CO)C(=O)NCc1nc(-c2cccc(F)c2)c(-c2ccccn2)[nH]1 | inactive |
| COc1ccc(-c2nc3ccncc3[nH]2)cc1 | inactive |
| CC(=O)N1CCC(N[C@H]2CC(C)(C)[C@@H]3C[C@@](C)(O)CC[C@]23CCC(=O)NCCN2CCOCC2)CC1 | inactive |
| CC(O)CNS(=O)(=O)c1cccc(C(=O)Nc2cccc3c2CCC3)c1 (configuration not stated) | inactive |
| COCCN1C(=O)CCc2cc(NC(=O)c3ccc(C)c(C)c3)ccc21 | inactive |
| OC[C@H]1CCN(c2ccnc3c(C(F)(F)F)cccc23)C[C@H]1O | inactive |
| CC1CCN([C@@H]2[C@H](O)[C@H](CO)O[C@@H]2CNC(=O)c2ccccc2)CC1 | inactive |
| CC(=O)N1CCC(N2C[C@@H]3OCC(=O)N[C@@H]3C2)CC1 | inactive |
| NC(=O)c1cccc(-c2n[nH]c3c2CC(=O)N(CC2CCOCC2)C3)c1 | inactive |
| O=c1c2nc(-c3cccc(O)c3)ccc2ncn1Cc1ccccn1 | inactive |
| Cc1cc(C(=O)N[C@H]2[C@H](O)[C@H](O)C[C@@H]2c2cccnc2)no1 | inactive |
| COc1ccc(F)c(CN2CCCC(O)(CN(C)Cc3cc(C)on3)C2=O)c1 (configuration not stated) | inactive |
| O=C(Nc1cccnc1)c1ccnc(-c2nnc3ccc(Nc4ccccc4)nn23)c1 | inactive |
| CCc1nc2c(c(-c3ccc(Cl)cc3)n1)CCN(Cc1ccc(F)cc1)CC2 | inactive |

| Structure (SMILES) | outcome |
| --- | --- |
| COCc1cn(C[C@H]2C[C@@H](NCc3nccs3)[C@H](O)[C@@H]2O)nn1 | inactive |
| NC(=O)[C@H](Cc1cccs1)NC(=O)C1=C[C@@H](NC(=O)NC2CCCCC2)[C@@H](O)[C@H](O)C1 | inactive |
| CC(C)C1CN(C(=O)c2ccccc2-c2ncc[nH]2)CCC(=O)N1CC1CC1 (configuration not stated) | inactive |
| COC(=O)[C@H]1CN(C(C)=O)CCN1C(C)=O | inactive |
| O=C(Cc1csc(-c2ccccc2)n1)N[C@H](c1ccccn1)C1CC(O)C1 (some centres not stated) | inactive |
| Cc1cn(CC(=O)NC2CCOC3(CCOCC3)C2)c(=O)[nH]c1=O (configuration not stated) | inactive |
| O=C1CN(C(=O)[C@H]2CN(Cc3ccccc3)C[C@H]2C(=O)O)CCN1 | inactive |
| Cc1noc(C2CC3(CCN(C(=O)C4CCC4)CC3)CN2C)n1 (configuration not stated) | inactive |
| Cc1ncsc1CCC(=O)N[C@@H]1CCOC[C@H]1OCC(=O)O | inactive |
| Cc1cc2c(cc1C(=O)N[C@H](c1ccccn1)C1CC(O)C1)OCCO2 (some centres not stated) | inactive |
| Cc1ccn2c(C(=O)N3CCCC(c4[nH]ncc4-c4ccccc4)C3)nnc2n1 (configuration not stated) | inactive |
| c1cncc(Nc2cc3c(cn2)CN(Cc2ccsc2)CCN3)c1 | inactive |
| CC[C@@]1(O)CCN(C(=O)c2cccc(CCC(C)(C)O)c2)C[C@H]1O | inactive |
| O=C(c1ccoc1)N1CCCC(CCc2ccc(F)c(F)c2)C1 (configuration not stated) | inactive |
| Cc1cc(C)c(CNC(=O)c2nc(-c3cccc(O)c3)cc3[nH]ccc23)c(=O)[nH]1 | inactive |
| COc1ccc(C(=O)NC[C@H]2O[C@@H](CC(=O)N3CCN(c4ccccc4OC)CC3)[C@H](O)[C@@H]2O)cc1 | inactive |
| COc1ccc(CN2C(=O)[C@@H]3C[C@@H](O)CN3C3(CN(C4CCC4)C3)C2=O)cc1 | inactive |
| O=C(Cc1ccccc1Cl)N1CCC(Cc2nc(-c3ccc(F)cc3)no2)CC1 | inactive |
| Cc1[nH]c2c(c1C(=O)N1CCCC(CCc3ccc(F)cc3)C1)C(=O)CCC2 (configuration not stated) | inactive |
| O=C(c1ccccc1Cl)N1CCC2(CC1)Cc1ccccc1NC2=O | inactive |
| Cc1ccc(C(=O)NC2CCN(c3cn[nH]c(=O)c3)CC2)cc1C | inactive |
| O=C(NC1CCCCC1)O[C@@H]1CO[C@H]2[C@@H]1OC[C@@H]2NS(=O)(=O)c1ccc(Cl)cc1 | inactive |
| O=C(Nc1ccc(C2(C(=O)NCc3ccco3)CCCCC2)cc1)C1CC1 | inactive |

| Structure (SMILES) | outcome |
| --- | --- |
| CN1Cc2ccc(NCc3ccccc3)nc2C(C)(C(=O)NCCc2cnc[nH]2)C1 (configuration not stated) | inactive |
| CN1c2cccnc2CN(Cc2cccc(Cl)c2)CC[C@H]1CO | inactive |
| COc1ccc2nc(C[C@@H]3C[C@@H](C(C)C)[C@H](CNC(=O)Nc4ccc(F)cc4)C=C3C)[nH]c2c1 | inactive |
| COc1ccc(C(=O)N2C[C@@H]3OCC(=O)N(Cc4nccn4C)[C@@H]3C2)cc1 | inactive |
| COc1ccccc1CN1CC(c2noc(-c3ccc(C)cc3C)n2)CC1=O (configuration not stated) | inactive |
| COc1ccccc1-c1ccc2ncc(Nc3cccc(N[S+](C)(=O)[O-])c3)n2n1 | inactive |
| Cc1nccn1-c1ccccc1CNC1CCC2(CCNCC2)CC1 | inactive |
| COC(=O)[C@H](NC(=O)[C@@H]1C[C@@H](NS(=O)(=O)c2cccc(C(F)(F)F)c2)CCN1C(=O)CCC(=O)O)C(C)C | inactive |
| C=CCNC(=O)[C@@H]1Cc2cn(Cc3ccncc3)c3cccc(c23)[C@H](CC(C)C)N1 | inactive |
| COc1cccc(CN2C[C@@H]3C(C(=O)O)[C@@H]3C2)c1OCCn1ccnc1 (some centres not stated) | inactive |
| COC(=O)CO[C@@H]1CO[C@H]2[C@@H]1OC[C@@H]2NC(=O)Nc1cccc(C(F)(F)F)c1 | inactive |
| c1cc(-c2n[nH]c(CNC3CCC4(CCNCC4)CC3)n2)ccn1 | inactive |
| COCC(=O)N1CCc2nc(N(C)CCc3ccncc3)[nH]c(=O)c2CC1 | inactive |
| O=C1CC(C(=O)O)C2(CCN(c3cc(C(=O)O)c4ccccc4n3)CC2)N1 (configuration not stated) | inactive |
| O=C1Nc2ccc(/C=C/c3ccccc3)cc2C(=O)N2CC[C@H](NS(=O)(=O)c3cccs3)[C@@H]12 | inactive |
| COC(=O)c1ccc2nc(C[C@@H]3C[C@@H](C(C)C)[C@H](CNCc4ccccc4F)C=C3C)[nH]c2c1 | inactive |
| CCCCc1cc(C[C@@H]2C[C@H](NC(=O)NCC)C2(C)C)no1 | inactive |
| COCC(=O)N1CC[C@@H](CC(=O)O)[C@@H](CC2=NCCc3cc(OC)ccc32)C1 | inactive |
| O=C(Nc1cccnc1)N1CCOC[C@H](Oc2ccccc2)C1 | inactive |
| c1c(CC2CCCCC2)nnn1[C@H]1CO[C@H]2[C@@H]1OC[C@@H]2NCC1CCCCC1 | inactive |
| O=C(Nc1ccc(F)cc1)N1C[C@@H]2OCC(=O)N(Cc3ccc(OC(F)(F)F)cc3)[C@@H]2C1 | inactive |
| O=C(Nc1ccc(Oc2ccccc2)cc1)N[C@H]1CO[C@H]2[C@@H]1OC[C@H]2OC(=O)Nc1cccc(C(F)(F)F)c1 | inactive |
| Cc1cc(C(=O)N[C@@H]2C[C@H](Cn3cc(C4CC4)nn3)[C@@H](O)[C@H]2O)no1 | inactive |
